The record followed here is PubChem BioAssay (NCI).

Structures are written as SMILES. The panel holds about 83,000 compounds, 20% with a hit somewhere; the sample as a whole holds those more often.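 Activity criterion: percent growth below 10, measured after cells in 96-well plates were exposed to a single compound concentration for 48 hours.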 Values without a mark were called inactive. The source made the active and inactive calls.

Among the test systems are RPMI-8226 leukemia; OVCAR-8 ovarian; OVCAR-5 ovarian; OVCAR-4 ovarian; SK-OV-3 ovarian; IGROV1 ovarian; OVCAR-3 ovarian; HS 578T breast; NCI/ADR-RES ovarian; T-47D breast; BT-549 breast; MDA-MB-435 melanoma; SW-620 colon; MCF7 breast; HCT-116 colon; HCC-2998 colon; KM12 colon.
Holding throughout (experiment): NCI-60 one-dose screen, 48 h (100 = growth as untreated, 0 = no growth, -100 = all killed)
Conditions in all cases: 10 µM

Consider `COc1ccc(-c2nc(-c3nc4cc(Cl)c(F)cc4[nH]3)c3ccccn23)cc1`, for which the growth was 8.97% (active) with RPMI-8226 leukemia; 40.5% in the assay with OVCAR-8 ovarian; 98% in the assay with OVCAR-5 ovarian; 57.6% with OVCAR-4 ovarian; 105% in the assay with SK-OV-3 ovarian; 74.6% with IGROV1 ovarian. Moreover, the growth in the assay on OVCAR-3 ovarian is 81.3%; in the assay with HS 578T breast, 133%; in the assay with NCI/ADR-RES ovarian, 60.2%; in the assay with T-47D breast it was 39.7%; in the assay on BT-549 breast it was 91%; in the assay on MDA-MB-435 melanoma, 64.4%. In addition, the growth with SW-620 colon is 71.6%; in the assay with MCF7 breast, 58.1%; in the assay with HCT-116 colon it was 71.4%; in the assay on HCC-2998 colon it was 72.2%.

Take `O=C1/C(=C\c2ccc(F)cc2)CN(C(=O)c2ccccc2F)C/C1=C\c1ccc(F)cc1`: the growth is -35.8% (active) in the assay with RPMI-8226 leukemia; 1.61% (active) in the assay on OVCAR-8 ovarian; 21.6% in the assay with OVCAR-5 ovarian; -5.48% (active) in the assay with OVCAR-4 ovarian; 11.1% in the assay on SK-OV-3 ovarian; -38.4% (active) in the assay with IGROV1 ovarian. The growth with OVCAR-3 ovarian is -29.8% (active); in the assay with HS 578T breast, 11.8%; in the assay on NCI/ADR-RES ovarian it was 11.5%; in the assay with T-47D breast, 40.1%; in the assay with BT-549 breast, -43.2% (active); in the assay with MDA-MB-435 melanoma it was -47.4% (active). Further, the growth is -78.3% (active) in the assay with SW-620 colon, -72.1% (active) in the assay with MCF7 breast, -75% (active) in the assay on HCT-116 colon and -83.8% (active) in the assay on HCC-2998 colon.

Consider `N#CCCN1C/C(=C/c2ccc(Br)cc2)C(=O)/C(=C/c2ccc(Br)cc2)C1`, for which the growth in the assay on RPMI-8226 leukemia was -14% (active); in the assay on OVCAR-8 ovarian, -17.3% (active); in the assay on OVCAR-5 ovarian it was 2.15% (active); in the assay with OVCAR-4 ovarian it was 0.905% (active); with SK-OV-3 ovarian, 9.84% (active); in the assay with IGROV1 ovarian, -69.1% (active). Also, the growth in the assay with OVCAR-3 ovarian was -65.2% (active); in the assay on HS 578T breast it was 12.4%; with NCI/ADR-RES ovarian it was 16.8%; in the assay with T-47D breast, 6.33% (active); in the assay on BT-549 breast, -23.3% (active); in the assay on MDA-MB-435 melanoma, -43.3% (active). For the same compound, the growth is -53.7% (active) in the assay with SW-620 colon, 0.16% (active) in the assay with MCF7 breast, -50.8% (active) in the assay with HCT-116 colon and -87.4% (active) in the assay on HCC-2998 colon.

Regarding `C#Cc1ccc(-n2c(/C=C/c3ccc(Cl)c(F)c3)nc3ncccc3c2=O)cc1`, the growth with RPMI-8226 leukemia is -14.9% (active); with OVCAR-8 ovarian, -17.4% (active); in the assay on OVCAR-5 ovarian, 24.1%; in the assay with OVCAR-4 ovarian, -88.5% (active); in the assay with SK-OV-3 ovarian it was -7.71% (active); with IGROV1 ovarian, -54.5% (active). The growth in the assay with OVCAR-3 ovarian is -79.8% (active); with HS 578T breast, 13.8%; in the assay with NCI/ADR-RES ovarian, 1.19% (active); in the assay with T-47D breast, -39% (active); with BT-549 breast, 10.7%; in the assay with MDA-MB-435 melanoma, -3.46% (active). For the same compound, the growth was -27.3% (active) in the assay on SW-620 colon, 3.48% (active) in the assay on MCF7 breast, -52.8% (active) with HCT-116 colon and -84.3% (active) with HCC-2998 colon.

Regarding `CCOC(=O)N1C/C(=C/c2ccc(Cl)cc2)C(=O)/C(=C/c2ccc(Cl)cc2)C1`, the growth was -11.6% (active) in the assay with RPMI-8226 leukemia; 27.8% in the assay with OVCAR-8 ovarian; 120% in the assay on OVCAR-5 ovarian; 60.5% with OVCAR-4 ovarian; 83.7% in the assay on SK-OV-3 ovarian; 44% with IGROV1 ovarian. The growth with OVCAR-3 ovarian is 27.4%; in the assay on HS 578T breast, 63.9%; in the assay on NCI/ADR-RES ovarian it was 71%; with T-47D breast it was 69.8%; with BT-549 breast it was 81.5%; with MDA-MB-435 melanoma, 38.4%. Besides, the growth is 1.52% (active) with SW-620 colon, 5.24% (active) in the assay with MCF7 breast, -60.4% (active) in the assay with HCT-116 colon and -59.8% (active) in the assay with HCC-2998 colon.

As for `CCC(=O)N1C/C(=C/c2ccc(OC)cc2)C(=O)/C(=C/c2ccc(OC)cc2)C1`, the growth in the assay on RPMI-8226 leukemia was -15.8% (active); in the assay with OVCAR-8 ovarian, 10.7%; in the assay with OVCAR-5 ovarian, 96.1%; with OVCAR-4 ovarian it was 58.3%; in the assay with SK-OV-3 ovarian, 40.8%; in the assay with IGROV1 ovarian it was 41.8%. Moreover, the growth is -6.54% (active) in the assay with OVCAR-3 ovarian; 9.81% (active) in the assay on HS 578T breast; 25% with NCI/ADR-RES ovarian; 57% in the assay with T-47D breast; 13.2% with BT-549 breast; -28.1% (active) with MDA-MB-435 melanoma. The growth in the assay with SW-620 colon is -50.1% (active); in the assay with MCF7 breast it was -4.78% (active); in the assay on HCT-116 colon, -70.8% (active); with HCC-2998 colon, -84% (active).

Regarding `COc1cc2cc3c(nc2cc1OC)CCN3Cc1ccc(NC(=O)Nc2cc(C(F)(F)F)cc(C(F)(F)F)c2)cc1`, the growth with RPMI-8226 leukemia was 54.2%; in the assay with OVCAR-8 ovarian, 61.7%; in the assay with OVCAR-5 ovarian, 92.6%; with OVCAR-4 ovarian, 80.5%; in the assay with SK-OV-3 ovarian, 95.2%; in the assay with IGROV1 ovarian, 84.3%. Besides, the growth in the assay on OVCAR-3 ovarian was 51.6%; with HS 578T breast it was 77.4%; in the assay with NCI/ADR-RES ovarian, 60.5%; in the assay on T-47D breast, 71.5%; in the assay with BT-549 breast, 106%; with MDA-MB-435 melanoma it was 76.4%. The growth in the assay on SW-620 colon was 88.3%; in the assay on MCF7 breast, 49.3%; in the assay with HCT-116 colon, 66.7%; with HCC-2998 colon, 83.4%; with KM12 colon, 68.6%.

Consider `COc1ccc(Nc2ncnc3c2c(SC)nn3-c2ccccc2)cc1`, for which the growth in the assay on RPMI-8226 leukemia is 85.3%; with OVCAR-8 ovarian, 98%; with OVCAR-5 ovarian, 96.7%; in the assay with OVCAR-4 ovarian it was 73.3%; in the assay with SK-OV-3 ovarian, 109%; in the assay with IGROV1 ovarian it was 88.4%. Besides, the growth in the assay with OVCAR-3 ovarian was 99.1%; in the assay with HS 578T breast it was 136%; with NCI/ADR-RES ovarian, 91.9%; in the assay with T-47D breast it was 70.7%; in the assay on BT-549 breast, 96.5%; with MDA-MB-435 melanoma, 97.8%. Besides, the growth with SW-620 colon was 103%; in the assay on MCF7 breast it was 103%; in the assay with HCT-116 colon it was 89.2%; with HCC-2998 colon, 103%.

Consider `CCC(=O)N1C/C(=C/c2ccc(Cl)cc2)C(=O)/C(=C/c2ccc(Cl)cc2)C1`, for which the growth is -37% (active) in the assay on RPMI-8226 leukemia; 1.63% (active) in the assay on OVCAR-8 ovarian; 2.37% (active) in the assay on OVCAR-5 ovarian; 8.11% (active) with OVCAR-4 ovarian; -34.8% (active) in the assay with SK-OV-3 ovarian; -66.1% (active) in the assay with IGROV1 ovarian. For the same compound, the growth is -47.2% (active) with OVCAR-3 ovarian; 22.2% in the assay on HS 578T breast; 14.9% in the assay on NCI/ADR-RES ovarian; 26% with T-47D breast; -18.7% (active) with BT-549 breast; -58.6% (active) with MDA-MB-435 melanoma. Further, the growth with SW-620 colon was -63.6% (active); in the assay on MCF7 breast, -77.9% (active); in the assay on HCT-116 colon, -85.4% (active); with HCC-2998 colon, -89.3% (active).

`O=C1/C(=C\c2ccc(F)cc2)CN(C(=O)c2ccccc2)C/C1=C\c1ccc(F)cc1`: the growth is -19.5% (active) in the assay on RPMI-8226 leukemia; 3.54% (active) in the assay with OVCAR-8 ovarian; 78.6% in the assay on OVCAR-5 ovarian; 27.3% in the assay on OVCAR-4 ovarian; 74.6% in the assay with SK-OV-3 ovarian; 21.8% in the assay on IGROV1 ovarian. Also, the growth with OVCAR-3 ovarian was 11.3%; in the assay with HS 578T breast, 28.1%; in the assay on NCI/ADR-RES ovarian, 24.8%; in the assay with T-47D breast, 57%; with BT-549 breast it was 34.9%; in the assay on MDA-MB-435 melanoma, -39.4% (active). For the same compound, the growth was -44.4% (active) in the assay with SW-620 colon, 1.32% (active) in the assay with MCF7 breast, -55.3% (active) in the assay with HCT-116 colon and 16.4% with HCC-2998 colon.
